Laboratory results: PubChem BioAssay (NCI)
Compounds without any hit were thinned out: in the full panel of roughly 83,000, 20% have a hit.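 Cells were grown in 96-well plates and exposed to the test compound at a single concentration for 48 hours; results are reported as percent growth, with values below 10 considered active.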 Values without a mark were called inactive. Calls of active or inactive are those of the source.

What was measured:
Experiment in all cases: NCI-60 one-dose screen, 48 h (100 = growth as untreated, 0 = no growth, -100 = all killed)
Details in all cases: 10 µM unless noted
NCI-H23 lung = test system: NCI-H23 lung
NCI-H226 lung = test system: NCI-H226 lung
NCI-H322M lung = test system: NCI-H322M lung
HOP-62 NSCLC = test system: HOP-62 NSCLC
NCI-H460 lung = test system: NCI-H460 lung
HOP-92 NSCLC = test system: HOP-92 NSCLC
NCI-H522 lung = test system: NCI-H522 lung
A549/ATCC NSCLC = test system: A549/ATCC NSCLC
786-0 renal = test system: 786-0 renal
COLO 205 colon = test system: COLO 205 colon
DU-145 prostate = test system: DU-145 prostate
K-562 leukemia = test system: K-562 leukemia
MALME-3M melanoma = test system: MALME-3M melanoma
MDA-MB-231 breast = test system: MDA-MB-231 breast
RXF 393 renal = test system: RXF 393 renal
SF-268 CNS = test system: SF-268 CNS
SF-295 CNS = test system: SF-295 CNS
SF-539 CNS = test system: SF-539 CNS
UACC-257 melanoma = test system: UACC-257 melanoma
M14 melanoma = test system: M14 melanoma

| Structure (SMILES) | growth (NCI-H23 lung) | growth (NCI-H226 lung) | growth (NCI-H322M lung) [%] | growth (HOP-62 NSCLC) [%] | growth (NCI-H460 lung) | growth (HOP-92 NSCLC) | growth (NCI-H522 lung) | growth (A549/ATCC NSCLC) [%] | growth (786-0 renal) | growth (COLO 205 colon) | growth (DU-145 prostate) [%] | growth (K-562 leukemia) | growth (MALME-3M melanoma) | growth (MDA-MB-231 breast) [%] | growth (RXF 393 renal) | growth (SF-268 CNS) | growth (SF-295 CNS) | growth (SF-539 CNS) | growth (UACC-257 melanoma) [%] | growth (M14 melanoma) |
| --- | --- | --- | --- | --- | --- | --- | --- | --- | --- | --- | --- | --- | --- | --- | --- | --- | --- | --- | --- | --- |
| CO[C@]12C=C/C(=C(/C(=O)OCc3cccnc3)C(=O)CCCCCCCC[C@@]3(OC)C=C/C(=C(/C(=O)OCc4cccnc4)C(=O)CCCCCCCC1)O3)O2 | -53.1% (active) | -45.6% (active) | 18.3 | 30.9 | 3.19% (active) | 2.61% (active) | -4.14% (active) | 10.7 | -38.4% (active) | -0.264% (active) | 20 | 1.46% (active) | -31.2% (active) | 13.9 | -87.2% (active) | 9% (active) | -0.607% (active) | 3% (active) | 33.6 | 3.57% (active) |
| Cc1ccc(-c2cc(-c3ccc(Cl)cc3)nc(NC(=O)c3cccnc3)n2)cc1 | 96.5% | 98.6% | 98.5 | 114 | 102% | 117% | 93.5% | 105 | 102% | 109% | 106 | 87.6% | 111% | 91.3 | 94.1% | 97.6% | 103% | 106% | 121 | 109% |
| Clc1ccc(CNc2c3ccccc3nc3ccccc23)cc1 | 53% | 75.5% | 54.1 | 53 | 16.4% | 25.5% | 66.5% | 39.3 | 35.3% | 8.58% (active) | 54.8 | 4.34% (active) | 39.6% | 54.8 | 29.7% | 67.9% | 59.6% | 30.3% | 76.1 | 53.3% |
| O=C1c2cccc3cccc(c23)C(=O)N1N1C(=O)c2cccc3c(N4CCOCC4)ccc(c23)C1=O | 89.1% | 95.4% | 94.5 | 87.3 | 101% | 85.6% | 102% | 95.5 | 102% | 108% | 110 | 102% | 78.8% | 76.3 | 93.4% | 96.2% | 90.7% | 101% | 96.7 | 90% |
| COc1ccc(-c2nn(-c3ccccc3)cc2/C=C2/SC(=S)N(C)C2=O)cc1 | 94.5% | 55.1% | 60.8 | 25.3 | 11.2% | 74.7% | 91.2% | 36.8 | 1.33% (active) | 64.4% | 90.7 | 56.9% | 88.4% | 63 | 96.5% | 99.2% | 51.4% | 70.3% | 29.4 | 97.3% |
| Cc1ccc(Cl)cc1Nc1nc(C(F)(F)F)ccc1C(=O)N/N=C/c1cccnc1 | 37.4% | 30.7% | 25.1 | 29.4 | 18.3% | 11.3% | -5.81% (active) | 27.5 | 2.05% (active) | 38.9% | 41.5 | 7.72% (active) | 15% | 33.4 | 11.6% | 27.7% | -20.6% (active) | 27.1% | 28.2 | 47.9% |
| CC(=O)n1nc(C(=O)OC(C)C)c2cc(C)c(C)cc21 | 95.2% | 96.4% | 101 | 92.1 | 98.7% | 67.1% | 88.8% | 82.2 | 80.9% | 102% | 105 | 91.1% | 95% | 102 | 118% | 102% | 89.8% | 107% | 92.3 | 93.7% |
| N#Cc1c(-c2ccccc2)cc(-c2ccccc2)n(CCCCCC(=O)Nc2ccccc2N)c1=O | 81.2% | 69.9% | 81.5 | 82.3 | 50.9% | 51.9% | 55.8% | 71.2 | 57.6% | 84% | 72.6 | 46.3% | 76.8% | 64.1 | 39% | 64.3% | 95.9% | 72.9% | 78.6 | 80.1% |
